Where “and” joins values, the source holds several entries; their conditions need not be identical. Equal values may be shown once. Records with an inconclusive call do not appear. Entries that show only a call come without a potency. A number with no mark means an inactive call. Calls of active or inactive are those of the source. The call rests on the fitted dose curve; in most records, active means well fitted curve in the direction sought with a large enough effect; inconclusive means small, poorly fitted or top-dose-only effect, or another doubt; inactive means no such curve, though single readings can be large; an effect the other way counts as inactive or inconclusive.
Tests used:
[1] = Viability qHTS for spleen associated tyrosine kinase inhibitor (SYKi) naive MV4-11 cells (AID 1963823); further: nearly all actives have a fitted effect of over 40% in size
How it was run: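 Read-out: CellTiter-Glo luminescence. Exposure: 72 hr, 37 C, 5% CO2, 95% humidity. Cells: MV4-11 without SYK inhibitor history, 500/well, qHTS format.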

[2] = Quantitative highthroughput screen to assess conditional lethalithy of NOMO1 cells grown in RPMI1640 with untreated serum (RPMI+s) (AID 1963876); further: nearly all actives have a fitted effect of over 35% in size
How it was run: (§1)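 Each medium arm—HPLM with 10% dialyzed FBS, or RPMI1640 with 5 mM glucose and 10% untreated or dialyzed FBS—was screened against an 11-point, 3-fold compound titration for 48 h at 37 °C, with CellTiter-Glo luminescence as endpoint.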

[3] = Quantitative highthroughput screen to assess conditional lethalithy of NOMO1 cells grown in RPMI1640 with dialyzed fetal bovine serum (RPMI+ds) (AID 1963877); further: nearly all actives have a fitted effect of over 30% in size; on Viability: series mostly up to about 46 µM
How it was run: as §1

[4] = Quantitative highthroughput screen to assess conditional lethalithy of P12 Ichikawa cells grown in Human Plasma-Like Medium with dialyzed fetal bovine serum (HPLM+ds) (AID 1963879); conditions: Potency: viability; further: nearly all actives have a fitted effect of over 35% in size; on Viability: series mostly up to about 46 µM
How it was run: as §1

[5] = Quantitative highthroughput screen to assess conditional lethalithy of P12 Ichikawa cells grown in RPMI1640 with dialyzed fetal bovine serum (RPMI+ds) (AID 1963880); conditions: Potency: P12-Ichikawa viability; further: nearly all actives have a fitted effect of over 35% in size
How it was run: as §1

[6] = Quantitative highthroughput screen to assess conditional lethalithy of P12 Ichikawa cells grown in RPMI1640 with untreated serum (RPMI+s) (AID 1963881); conditions: Potency: viability; further: nearly all actives have a fitted effect of over 35% in size; on Viability: series mostly up to about 46 µM
How it was run: as §1

[7] = Quantitative highthroughput screen to assess conditional lethalithy of SEM cells grown in Human Plasma-Like Medium with dialyzed fetal bovine serum (HPLM+ds) (AID 1963882); further: nearly all actives have a fitted effect of over 35% in size; on Viability: series mostly up to about 46 µM
How it was run: as §1

[8] = Quantitative highthroughput screen to assess conditional lethalithy of SEM cells grown in RPMI1640 with unreated serum (RPMI+s) (AID 1963883); further: nearly all actives have a fitted effect of over 35% in size
How it was run: as §1

[9] = Quantitative highthroughput screen to assess conditional lethalithy of SEM cells grown in RPMI1640 with dialyzed fetal bovine serum (RPMI+ds) (AID 1963884); further: nearly all actives have a fitted effect of over 35% in size; on Viability: series mostly up to about 46 µM
How it was run: as §1

[10] = Cellular viability qHTS for adrenocortical cancer (ACC) cell line SW-13 (AID 1963989); conditions: SW-13 ACC cells viability, CellTiter-Glo, 48 h; activity (max response): hits give low values; further: nearly all actives have a fitted effect of over 65% in size;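 on activity (max response): cells grown in serum-free medium with ITS supplement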
How it was run: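 Here, serum-free SW-13 cultures were dosed up to 46 uM. Following 48 h, ATP-dependent luminescence (CellTiter-Glo) reported viable cells, and logistic modeling produced IC50 values.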

[11] = Cellular viability qHTS for adrenocortical cancer (ACC) cell line NCI-H295R (AID 1963990); further: nearly all actives have a fitted effect of over 60% in size
How it was run: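 Viability of NCI-H295R after 48 h of treatment (final up to 46 uM) measured through cellular ATP luminescence.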

[12] = Quantitative highthroughput screen to assess conditional lethalithy of NOMO1 cells grown in Human Plasma-Like Medium with dialyzed fetal bovine serum (HPLM+ds) (AID 1963878); further: nearly all actives have a fitted effect of over 35% in size
How it was run: as §1
Potency means the concentration at half of the fitted maximal effect.

Compound | Potency [1] | Potency [2] | Potency [3] | Potency [4] | Potency [5] | Potency [6] | Potency [7] | Potency [8] | Potency [9] | activity (max response) [10] | Potency [11] | Potency [12] | Potency [10]
Cc1cccc(Nc2ccncc2S(=O)(=O)NC(=O)NC(C)C)c1 | inactive | inactive | inactive | inactive | inactive | inactive | inactive | inactive | inactive | -3.35% | inactive |  | 
CC(=O)[C@H]1CC[C@H]2[C@@H]3CC=C4C[C@@H](O)CC[C@]4(C)[C@H]3CC[C@]12C | 5.96 µM (active) | inactive | inactive | inactive |  | inactive | inactive | inactive | inactive | 14.9% and 3.3% | inactive | inactive | 
COC(=O)Nc1nc2ccc(C(=O)c3ccc(F)cc3)cc2[nH]1 | 731 nM (active) and 332 nM (active) | inactive | inactive |  |  |  |  |  |  |  | 0.112 µM (active) |  | 0.355 µM (active)
CC(C)(C)C(=O)OCOP(=O)(COCCn1cnc2c(N)ncnc21)OCOC(=O)C(C)(C)C | 944 nM (active) and 372 nM (active) | 0.235 µM (active) | 0.418 µM (active) | 0.526 µM (active) |  | 0.332 µM (active) | 0.469 µM (active) | 0.105 µM (active) | 0.105 µM (active) |  | 18.4 µM (active) and 12.6 µM (active) | 1.18 µM (active) | 
CC(C(=O)O)c1ccc(-c2ccccc2)c(F)c1 (stereo not drawn) | inactive | inactive | inactive |  |  |  | 14.8 µM (active) |  |  | -8.73% | inactive | inactive | 
COc1ccnc(CS(=O)c2nc3ccc(OC(F)F)cc3[nH]2)c1OC (stereo not drawn) | inactive | inactive | inactive |  | inactive | inactive | inactive | inactive | inactive | -15.5% and -5.64% | inactive | inactive | 
CCS(=O)(=O)c1cccc(-c2cc(C(=O)NC3CCN(C)CC3)c(C)c3[nH]c4ncc(C)cc4c23)c1 | 40.4 nM (active) and 59 nM (active) | 14.8 µM (active) | 11.8 µM (active) | 0.264 µM (active) |  | 0.235 µM (active) | 0.469 µM (active) | 0.296 µM (active) |  |  | 17.8 µM (active) | 6.62 µM (active) | 1 µM (active)
O=C(Nc1cc(C(F)(F)F)cc(C(F)(F)F)c1)c1cc(Cl)ccc1O | 651 nM (active) and 934 nM (active) | 3.32 µM (active) |  | 3.72 µM (active) | 3.32 µM (active) | 2.96 µM (active) | 4.18 µM (active) | 2.96 µM (active) | 4.18 µM (active) |  | 1.12 µM (active) | 2.96 µM (active) | 0.355 µM (active)
CS(=O)(=O)c1ccc(C2=C(c3ccccc3)C(=O)OC2)cc1 | inactive | inactive | inactive | inactive |  | inactive |  | 16.6 µM (active) | 10.5 µM (active) | -9.09% | inactive |  | 
NC(=O)c1cccc(-c2cccc(OC(=O)NC3CCCCC3)c2)c1 | inactive | inactive | inactive |  |  |  | inactive |  |  | -29.9% | inactive | inactive | 
Cc1cc(O)c2c(c1)C(=O)c1cccc(O)c1C2=O | inactive | inactive | inactive | 18.7 µM (active) |  | inactive |  |  |  | -6.49% | inactive | 20.9 µM (active) | 
CNC(=O)Nc1ccc(-c2nc(N3CC4CCC(C3)O4)c3cnn(C4CCC5(CC4)OCCO5)c3n2)cc1 | 0.0742 µM (active) | 0.059 µM (active) |  |  |  |  |  | 0.0418 µM (active) |  |  | 0.282 µM (active) |  | 
Cc1ccc(C(=O)Nc2cccc(C(F)(F)F)c2)cc1-c1ccc2nc(NCCN3CCOCC3)ncc2c1 | 184 nM (active) and 372 nM (active) | 5.9 µM (active) | 4.69 µM (active) |  |  |  | 4.69 µM (active) | 4.18 µM (active) | 4.18 µM (active) |  | 22.4 µM (active) | 4.18 µM (active) | 14.1 µM (active)
Cc1cc2cc3c(C)cc(=O)oc3c(C)c2o1 | inactive | inactive | inactive |  | inactive | inactive | inactive | inactive | inactive | 0.204% and 7.11% | inactive | inactive | 
O=C(CCN1CCN(C(=O)OCc2cc(Cl)cc(Cl)c2)CC1)c1ccc2[nH]c(=O)oc2c1 | 20.6 µM (active) and 8.33 µM (active) | inactive | inactive |  |  |  |  |  |  | -15.7% |  | inactive | 
Nc1ncnc2nc(-c3ccc(N4CCOCC4)nc3)cc(-c3cccc(Br)c3)c12 | 4.68 µM (active) | inactive |  | inactive | inactive | inactive | inactive | inactive | inactive | -17.8% | inactive | inactive | 
CC(=O)CC(c1ccccc1)c1c(O)c2ccccc2oc1=O (stereo not drawn) | inactive | inactive | inactive | inactive | inactive | inactive | inactive | inactive | inactive | -5.83% and 0.968% | inactive |  | 
CCCCN(CCCC)C(=O)CN1C[C@H](c2ccc3c(c2)OCO3)[C@@H](C(=O)O)[C@@H]1c1ccc(OC)cc1 | 16.6 µM (active) | inactive | inactive | inactive | inactive |  | 2.09 µM (active) |  |  | -6% | inactive |  | 

Compound | Potency [1] | Potency [2] | Potency [3] | Potency [4] | Potency [5] | Potency [6] | Potency [7] | Potency [8] | Potency [9] | activity (max response) [10] | Potency [11] | Potency [12] | Potency [10]
COc1cc(F)c(F)c(Nc2ccc(I)cc2F)c1NS(=O)(=O)C1(C[C@H](O)CO)CC1 | 0.332 µM (active) | inactive | inactive |  |  | inactive |  | 20.9 µM (active) |  |  | 20 µM (active) |  | 14.1 µM (active)
Cc1ccccc1C(OCCN(C)C)c1ccccc1 (stereo not drawn) | inactive | inactive | inactive | inactive | inactive | inactive | inactive | inactive | inactive | 14.3% |  |  | 
CN(C)c1cccc(-c2c3c(=O)n(-c4ccccc4Cl)[nH]c3cc(=O)n2C)c1 | inactive | 0.933 µM (active) | 0.831 µM (active) | 0.831 µM (active) |  | 1.05 µM (active) | 1.05 µM (active) |  | 0.831 µM (active) | -1.86% | inactive | 0.588 µM (active) | 
O=C(O)C(O)Cc1ccc(O)c(O)c1 (stereo not drawn) | 17.1 µM (active) | inactive | 13.2 µM (active) | inactive | inactive |  |  |  |  | -1.27% | inactive |  | 
Cc1cc2nc3c(=O)[nH]c(=O)nc-3n(CC(O)C(O)C(O)CO)c2cc1C (stereo not drawn) | inactive | inactive | inactive | inactive | inactive | inactive | inactive | inactive | inactive | 9.67% | inactive |  | 
Cc1cn2cc(C(=O)N(C)CCO)cc(N[C@@H]3CCOc4cccc(C)c43)c2n1 | 2.95 µM (active) | inactive |  | inactive | inactive | inactive | inactive |  | inactive | -15% | inactive | inactive | 
Cc1cnc(-c2cc(N3CCN(C(=O)CCS(C)(=O)=O)CC3)ncc2Cl)c(C)c1 | inactive | inactive | inactive | inactive | inactive |  | inactive | inactive | inactive |  | inactive |  | 
Cc1nc2cnc3ccc(C#Cc4cccnc4)cc3c2n1-c1ccc(C(C)(C)C#N)cc1 | 8.2 µM (active) and 235 nM (active) | 1.32 µM (active) |  |  |  |  |  | 0.132 µM (active) | 0.209 µM (active) |  | 0.891 µM (active) | 0.209 µM (active) | 
CCOc1cc(N2CCC(O)CC2)ccc1Nc1ncc2c(n1)N(C)c1ccccc1C(=O)N2C | 1.86 µM (active) | 0.332 µM (active) |  |  |  | 2.35 µM (active) | 20.9 µM (active) | 16.6 µM (active) | 16.6 µM (active) |  | 10 µM (active) |  | 15.8 µM (active)
COc1ccc(S(=O)(=O)Nc2cc(-c3c(O)ccc4ccccc34)c(O)c3ccccc23)cc1 | 1.18 µM (active) |  |  | 16.6 µM (active) | 18.7 µM (active) | 20.9 µM (active) | 14.8 µM (active) | 7.43 µM (active) | 14.8 µM (active) |  | 28.2 µM (active) | 20.9 µM (active) | 
OCCNC1CCCc2c1[nH]c1ccc(-c3ccccc3)cc21 (stereo not drawn) | 8.33 µM (active) |  |  | 20.9 µM (active) |  | 18.7 µM (active) |  | 16.6 µM (active) |  |  | 7.08 µM (active) | 23.5 µM (active) | 15.8 µM (active)
O=C1OCCN1/N=C/c1ccc([N+](=O)[O-])o1 | inactive |  |  |  |  |  |  |  |  | -0.921% |  |  | 
CO[C@@H]1[C@@H](OC(N)=O)[C@@H](O)[C@H](Oc2ccc3c(O)c(NC(=O)c4ccc(O)c(CC=C(C)C)c4)c(=O)oc3c2C)OC1(C)C | inactive |  |  | inactive | inactive | inactive | inactive | inactive | inactive | 15.7% and -3.94% | inactive |  | 
COc1cc2c(cc1Cc1cccc(Cl)c1F)c(=O)c(C(=O)O)cn2[C@H](CO)C(C)C | 5.9 µM (active) |  |  | 26.4 µM (active) | 16.6 µM (active) | 16.6 µM (active) |  |  |  |  | 25.1 µM (active) |  | 
O=S(=O)(O)c1ccc2cc(N=Nc3cc(S(=O)(=O)O)c4cccnc4c3O)ccc2c1 | inactive |  |  |  |  |  |  |  |  | -15.7% |  |  | 
O=C(O)CCC=CCC[C@@H]1[C@H](N2CCCCC2)[C@@H](O)C[C@@H]1OCc1ccc(-c2ccccc2)cc1 | inactive |  | inactive | inactive | inactive | inactive | inactive | inactive | inactive | -17.1% | inactive |  | 
Nc1nccc2c1ncn2[C@@H]1C=C(CO)[C@@H](O)[C@H]1O | 0.166 µM (active) |  |  |  |  |  |  |  |  |  |  |  | 7.94 µM (active)
NS(=O)(=O)NCCNc1nonc1C(=Nc1ccc(F)c(Br)c1)NO | inactive |  | 8.31 µM (active) | 2.34 µM (active) | 8.31 µM (active) | 5.24 µM (active) | 16.6 µM (active) | 3.31 µM (active) | 9.33 µM (active) | -16.2% | inactive |  | 

From PubChem BioAssay (NCATS)
